Legend:
Settings in all cases: concentration: 1 μM, replicates: in singlicate; n = 1
FAK = system: T1, FAK
T1 construct: gene PTK2

FER = system: FER
FES = system: FES
FGFR1 = system: FGFR1
FGFR2 = system: FGFR2
FGFR3 = system: FGFR3
FGFR4 = system: FGFR4
FGR = system: FGR
FLT1 = system: FLT1
FLT3-autoinhibited = system: FLT3-autoinhibited
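Also: KINOMEscan kinase panel screen.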

SMILES	%Inh (FAK) [%]	%Inh (FER) [%]	%Inh (FES) [%]	%Inh (FGFR1) [%]	%Inh (FGFR2) [%]	%Inh (FGFR3) [%]	%Inh (FGFR4) [%]	%Inh (FGR) [%]	%Inh (FLT1) [%]	%Inh (FLT3-autoinhibited) [%]
CCn1c(-c2cccnc2O)nc2cnccc21 [SB-736715]	0	0	0	0	0	0	0	0	0	0
Fc1cccc(COc2nnc(-c3ccc4c(c3)CCO4)o2)c1	0	0	14	5	0	0	0	19	0	3
COc1ccc(C2=C(Nc3cccc(C(=O)O)c3)C(=O)NC2=O)cc1 [SB-390765]	13	0	21	13	13	14	0	6	4	17
CN1C(=O)C(Nc2ccc(Cl)c(C(=O)O)c2)=C(c2ccc(Cl)cc2)C1=O [SB-404290]	7	5	0	0	0	0	0	0	0	22
COc1ccccc1-c1ccc2c(NC(=O)C3CC3)n[nH]c2n1 [SB-711239]	0	4	22	0	12	8	10	26	6	0
CCn1c(-c2ccccn2)nc2cnccc21 [SB-736398]	0	2	30	1	48	77	1	41	21	0
O=C(Nc1n[nH]c2nc(-c3nccs3)c(Br)cc12)C1CC1 [SB-742251]	0	0	12	0	0	0	10	29	36	0
